This note sets out measurements from PubChem BioAssay (NCI).

Among the test systems are NCI-H23 lung; NCI-H226 lung; NCI-H322M lung; HOP-62 NSCLC; NCI-H460 lung; HOP-92 NSCLC; NCI-H522 lung; A549/ATCC NSCLC; 786-0 renal; DU-145 prostate; K-562 leukemia; MALME-3M melanoma; MDA-MB-231 breast; SF-268 CNS; SF-295 CNS; SF-539 CNS; UACC-257 melanoma; M14 melanoma; RXF 393 renal; COLO 205 colon.
Common to all, as to test: NCI-60 one-dose screen, 48 h (100 = growth as untreated, 0 = no growth, -100 = all killed)
Holding throughout (settings): 10 µM

The panel holds about 83,000 compounds, 20% with a hit somewhere; the sample as a whole holds those more often.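 Growth was measured after 48 h exposure to one concentration of compound in 96-well plates. Values under 10 count as active.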 Unmarked numbers belong to inactive results. The source made the active and inactive calls.

In the case of `CN(C)c1ccc(/C=C/c2nc3ccccc3c(=O)n2CC(=O)Nc2ccccc2)cc1`, the growth in the test with NCI-H23 lung is 58.8%; in the test on NCI-H226 lung it was -6.92% (active); in the test with NCI-H322M lung, 48.6%; in the test with HOP-62 NSCLC, 37.3%; in the test with NCI-H460 lung it was 16.8%; with HOP-92 NSCLC, 15.3%. Moreover, the growth is 48.7% with NCI-H522 lung; 33.6% in the test on A549/ATCC NSCLC; 20.1% with 786-0 renal; 42.1% with DU-145 prostate; 55.6% with K-562 leukemia; 15.7% in the test with MALME-3M melanoma. The growth was 33.4% in the test with MDA-MB-231 breast; 57.3% in the test with SF-268 CNS; 35.5% with SF-295 CNS; -26.8% (active) in the test on SF-539 CNS; 60.4% in the test on UACC-257 melanoma; 81.4% in the test on M14 melanoma.
Turning to `O=C(N/N=C/c1ccc(B(O)O)o1)c1[nH]c2ccc(Br)cc2c1-c1ccccc1`, the growth in the test on NCI-H23 lung is 24%; in the test with NCI-H226 lung, 38.2%; in the test with NCI-H322M lung, 61.2%; with HOP-62 NSCLC it was 44.3%; in the test with NCI-H460 lung it was 11%; with HOP-92 NSCLC, 58.9%. Also, the growth in the test on NCI-H522 lung was -51% (active); in the test on A549/ATCC NSCLC it was 31.1%; in the test with 786-0 renal it was 41.6%; in the test on DU-145 prostate, 40.9%; in the test with K-562 leukemia it was 7.21% (active); with MALME-3M melanoma, 61.1%. Further, the growth in the test on MDA-MB-231 breast was 28.1%; in the test with RXF 393 renal, 1.27% (active); in the test on SF-268 CNS, 51.1%; with SF-295 CNS, -8.66% (active); in the test with SF-539 CNS it was -33.4% (active); with UACC-257 melanoma it was 63.4%. Also, the growth in the test on M14 melanoma is 20.1%.
With `C[C@H]1[C@H](C)CC[C@]2(COC(=O)CCC(=O)NCC#CCN3CCNCC3)CC[C@]3(C)C(=CC[C@@H]4[C@@]5(C)CCCNC(C)(C)[C@@H]5CC[C@]43C)[C@H]12`, the growth in the test on NCI-H23 lung is 44.1%; in the test with NCI-H226 lung, 75.6%; in the test on NCI-H322M lung, 77.2%; in the test on HOP-62 NSCLC, 60.8%; in the test with NCI-H460 lung, 9.64% (active); in the test with HOP-92 NSCLC it was 14.4%. Further, the growth is 59% in the test with NCI-H522 lung; 51.6% in the test with A549/ATCC NSCLC; 55.1% in the test on 786-0 renal; -76.9% (active) in the test on COLO 205 colon; 74.4% in the test on DU-145 prostate; -38.7% (active) with MALME-3M melanoma. Also, the growth is 43.4% with MDA-MB-231 breast; 50.3% in the test with RXF 393 renal; 77.1% in the test with SF-268 CNS; 28.1% in the test with SF-295 CNS; 41.9% with SF-539 CNS; 26.3% in the test on UACC-257 melanoma. For the same compound, in the test on M14 melanoma, the growth is -16.7% (active).
Turning to `O=C(Cn1cc(CSc2nnc3oc4ccccc4n23)nn1)Nc1ccc(Br)cc1`, the growth in the test on NCI-H23 lung is 62.7%; with NCI-H226 lung, 45.2%; in the test on NCI-H322M lung, 86.9%; in the test on HOP-62 NSCLC, 38.5%; in the test on NCI-H460 lung, 101%; with HOP-92 NSCLC it was 32%. For the same compound, the growth in the test on NCI-H522 lung was 79.5%; in the test on A549/ATCC NSCLC, 76.5%; in the test on 786-0 renal, 69.6%; with COLO 205 colon it was 103%; in the test with DU-145 prostate, 92.3%; with MALME-3M melanoma it was 87.8%. Moreover, the growth with MDA-MB-231 breast was 35.5%; in the test on RXF 393 renal, 6.71% (active); in the test on SF-268 CNS, 37.8%; with SF-295 CNS, 43.7%; in the test on SF-539 CNS, 29.9%; in the test with UACC-257 melanoma, 88.8%. Also, the growth with M14 melanoma was 98.8%.
Regarding `CN1CCN(c2ccc(C(=O)/C=C/c3cc(C(F)(F)F)ccc3Cl)cc2)CC1`, the growth in the test with NCI-H23 lung is -95.3% (active); in the test on NCI-H226 lung it was -93% (active); in the test on NCI-H322M lung, -94.8% (active); with HOP-62 NSCLC, -27.4% (active); with NCI-H460 lung, -46.6% (active); with HOP-92 NSCLC it was -58.9% (active). For the same compound, the growth with NCI-H522 lung was -60.4% (active); in the test on A549/ATCC NSCLC, -78.1% (active); in the test on 786-0 renal it was -83.1% (active); in the test on DU-145 prostate it was -62.5% (active); with K-562 leukemia it was 2.76% (active); with MALME-3M melanoma, -95.4% (active). The growth in the test with MDA-MB-231 breast is -95.1% (active); in the test with SF-268 CNS, 1.69% (active); in the test on SF-295 CNS it was -89.3% (active); in the test with SF-539 CNS, -100% (active); with UACC-257 melanoma, -79.7% (active); in the test with M14 melanoma, -84.9% (active).
With `Cc1ccc(C(C)C)cc1NC(=O)c1ccccc1O`, the growth with NCI-H23 lung is 11.8%; with NCI-H226 lung it was 26.6%; in the test with NCI-H322M lung it was 55%; in the test with HOP-62 NSCLC, 54.4%; in the test with NCI-H460 lung, 30.8%; with HOP-92 NSCLC, -4.4% (active). Moreover, the growth in the test on NCI-H522 lung is 20.6%; in the test on A549/ATCC NSCLC it was 47.8%; with 786-0 renal it was 58.8%; in the test with COLO 205 colon, 100%; with DU-145 prostate, 63.3%; in the test on MALME-3M melanoma it was 9.96% (active). Further, the growth with MDA-MB-231 breast is 65.1%; in the test with RXF 393 renal it was 57.3%; in the test on SF-268 CNS, 55.2%; in the test on SF-295 CNS, 61.8%; in the test on SF-539 CNS it was 49.5%; in the test on UACC-257 melanoma, 29%. Further, the growth in the test with M14 melanoma was 43.2%.
As to `O=C(c1ccc(O)cc1)C1[C@H](c2ccc(Br)cc2)[C@@H](c2ccccc2)NC12C(=O)Nc1ccc(Br)cc12` (stereo not given in full), the growth in the test with NCI-H23 lung was -54.4% (active); in the test on NCI-H226 lung it was -34.5% (active); with NCI-H322M lung, 10.4%; in the test with HOP-62 NSCLC, -36.2% (active); in the test with NCI-H460 lung it was 6.63% (active); with HOP-92 NSCLC, -21.3% (active). The growth was -41.6% (active) in the test with NCI-H522 lung; 13.4% with A549/ATCC NSCLC; -5.43% (active) in the test on 786-0 renal; 9.58% (active) in the test with DU-145 prostate; 3.5% (active) in the test with K-562 leukemia; -49.3% (active) with MALME-3M melanoma. Further, the growth is -67.7% (active) with MDA-MB-231 breast; -62.9% (active) in the test with RXF 393 renal; 10.6% with SF-268 CNS; -22.7% (active) in the test with SF-295 CNS; -17.8% (active) with SF-539 CNS; 49.1% in the test on UACC-257 melanoma. Moreover, the growth in the test with M14 melanoma was 14.8%.
Regarding `O=C(c1ccc(Cl)cc1)C1[C@H](c2ccc(Br)cc2)[C@@H](c2ccccc2)NC12C(=O)Nc1ccc(Br)cc12` (stereo not given in full), the growth in the test on NCI-H23 lung was -92.7% (active); in the test on NCI-H226 lung it was -90.5% (active); in the test on NCI-H322M lung it was -59.3% (active); in the test with HOP-62 NSCLC, -80.3% (active); with NCI-H460 lung, -62.5% (active); in the test on HOP-92 NSCLC, -72.7% (active). Further, the growth in the test on NCI-H522 lung was -82% (active); in the test with A549/ATCC NSCLC it was -51.5% (active); in the test on 786-0 renal it was -80.4% (active); in the test on DU-145 prostate it was -43.2% (active); in the test on K-562 leukemia, -37.6% (active); in the test with MALME-3M melanoma it was -95.5% (active). For the same compound, the growth in the test with MDA-MB-231 breast is -96.1% (active); in the test with RXF 393 renal it was -94.8% (active); in the test on SF-268 CNS, -28.6% (active); in the test on SF-295 CNS, -97.2% (active); in the test on SF-539 CNS, -88.8% (active); with UACC-257 melanoma, -71.3% (active). In addition, the growth with M14 melanoma is 3.03% (active).
